FLuc modulator: counter-screen for miR-21 project: firefly luciferase inhibitors or activators; P08659; purified FLuc, Km substrates, luminescence inhibition; Potency, µM (titrated, usually from 57.5 µM), hits mostly inhibitors; 6.9% of 360,000 active; further: nearly all actives have a fitted effect of over 55% in size
Target sequence (P08659 whole entry, looked up): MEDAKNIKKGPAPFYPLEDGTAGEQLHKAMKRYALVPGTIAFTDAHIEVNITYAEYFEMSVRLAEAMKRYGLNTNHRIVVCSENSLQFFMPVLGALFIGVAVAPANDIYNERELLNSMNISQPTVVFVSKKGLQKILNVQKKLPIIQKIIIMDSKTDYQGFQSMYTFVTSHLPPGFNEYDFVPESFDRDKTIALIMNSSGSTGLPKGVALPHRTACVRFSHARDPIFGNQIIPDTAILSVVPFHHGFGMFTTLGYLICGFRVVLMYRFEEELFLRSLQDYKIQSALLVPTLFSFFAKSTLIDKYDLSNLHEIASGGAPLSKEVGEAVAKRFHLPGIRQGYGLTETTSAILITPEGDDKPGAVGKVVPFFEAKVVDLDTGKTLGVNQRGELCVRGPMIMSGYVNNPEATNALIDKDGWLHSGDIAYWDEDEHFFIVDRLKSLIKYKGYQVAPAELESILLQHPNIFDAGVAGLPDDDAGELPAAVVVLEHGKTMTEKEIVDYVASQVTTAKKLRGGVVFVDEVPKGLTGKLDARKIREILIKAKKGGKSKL
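Purified P. pyralis luciferase, 10 nM final, with Km-level 10 uM D-luciferin and 10 uM ATP in 50 mM Tris acetate pH 7.5, 10 mM Mg acetate, 0.01% Tween-20, 0.05% BSA; 6-point qHTS titration about 60 µM downward; luminescence read.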
NPC1 promoter act: activates the NPC1 promoter; Huh7 NPC1 promoter luciferase reporter, 24 h; Potency, µM (top dose mostly 9.22 µM), actives largely listed as activators; 2.4% of 320,000 active; AID 485313; further: nearly all actives have a fitted effect of over 60% in size
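Luciferase expression driven by the NPC1 promoter was measured in stably transfected Huh7 cells after a 24 h compound incubation, using a luciferase reagent and a luminescence read.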
Rab9 promoter act: activates the Rab9 promoter. Potency, µM (top dose mostly 9.22 µM), actives largely listed as activators. 2.8% of 320,000 active. Huh7 Rab9 promoter-luciferase reporter, luminescence, 24 h; further: nearly all actives have a fitted effect of over 60% in size
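Measured in stably transfected Huh7 cells bearing a Rab9 promoter–luciferase construct: 24 h compound treatment at 37 °C, followed by luminescence detection.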
ELG1 genotox: inducers of genotoxicity in HEK293T ELG1-luciferase cells; HEK293T ELG1-luciferase reporter, luminescence, 16 h; Potency, µM (titrated, usually from 46 µM), hits mostly activators; 1.3% of 330,000 active; AID 504466; further: nearly all actives have a fitted effect of over 60% in size
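Screening used a luciferase reporter fused to human ELG1 in HEK293T cells. Luminescence was read on a CCD plate imager after 16 hr exposure and 30 min ONE-Glo incubation.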
SMN2 splice up: increases expression of the SMN2 splice variant | 2.8% of 210,000 active | AID 1458 | HEK293 SMN2-luciferase splicing reporter, luminescence, 30-36 h | Potency, µM (top dose mostly 46.1 µM), usual class: activators; further: nearly all actives have a fitted effect of over 55% in size
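HEK293 cells carry an SMN2 […]–luciferase reporter in which exon 7 inclusion puts luciferase in frame. Cells were plated 10-12 h before compound addition, then incubated 30-36 h at 37C. ONE-Glo luminescence was read; sodium butyrate at 4.5 mM final served as control.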
KinaseGlo FLuc: Kinase-Glo luciferase inhibition (counter-screen); Q27757; Kinase-Glo luciferase, ATP luminescence, 8 min; Potency, µM (doses to about 38.3 µM), actives largely listed as inhibitors; 0.28% of 200,000 active; further: nearly all actives have a fitted effect of over 60% in size
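Compound is pinned into ATP-containing buffer (10 uM ATP, imidazole pH 7.2, 7 mM MgCl2). Kinase-Glo luciferase reagent is then added. Light output is recorded following an 8-min room-temperature incubation.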
A number is an active result; [ ] = remark or other dose. Compounds with a hit are over-represented: about 7.5% of the library has one in this group of screens. The call rests on the fitted dose curve; in most records, active means well fitted curve in the direction sought with a large enough effect; inconclusive means small, poorly fitted or top-dose-only effect, or another doubt; inactive means no such curve, though single readings can be large; an effect the other way counts as inactive or inconclusive.

What do the screens show for `Cc1ccc([N+](=O)[O-])cc1S(=O)(=O)Nc1ccc(-c2ccc(N3CCCC3)nn2)cc1`?
FLuc modulator: inconclusive; NPC1 promoter act: inactive; Rab9 promoter act: inactive; ELG1 genotox: inactive

How did Nc1c(-c2ccc(Cl)cc2)cnc2c(-c3ccc(F)cc3)cnn12 do in these assays?
FLuc modulator: 1.51µM; NPC1 promoter act: 0.562µM; Rab9 promoter act: 0.501µM; ELG1 genotox: 7.3µM

How did CCc1ccc(C(=O)COC(=O)C(NC(=O)C2CCC(C)CC2)C(C)C)cc1 (centres undefined) do in these assays?
FLuc modulator: 1.69µM; SMN2 splice up: inactive

Results for C[C@@H](C(=O)CC(=O)OC(C)(C)C)[C@@H](O)c1ccccc1 ?
FLuc modulator: inactive; NPC1 promoter act: inactive; Rab9 promoter act: inactive; ELG1 genotox: inactive

Results for O=C(c1ccc2c(c1)OCCO2)N(Cc1cccnc1)c1nc2c(F)cccc2s1 ?
FLuc modulator: 17µM

How did N/C(=N\OC(=O)/C=C/c1ccccc1)c1cccnc1 do in these assays?
FLuc modulator: 12µM; NPC1 promoter act: inactive; Rab9 promoter act: inactive; ELG1 genotox: inconclusive; SMN2 splice up: inactive; KinaseGlo FLuc: inactive

Results for CCCc1nnc(NC(=O)Nc2ccccc2Cl)s1 ?
FLuc modulator: inconclusive; SMN2 splice up: 15.8µM

Results for O=C1OC(c2ccccc2)=N/C1=C\C=C\c1ccco1 ?
FLuc modulator: 4.8µM; NPC1 promoter act: inactive; Rab9 promoter act: inactive; ELG1 genotox: inactive; KinaseGlo FLuc: inactive

What do the screens show for `Cc1ccc(C)c(C2=NNC(=NCc3ccccc3)SC2)c1`?
FLuc modulator: inactive; NPC1 promoter act: inactive; Rab9 promoter act: inactive; ELG1 genotox: inactive; SMN2 splice up: inactive; KinaseGlo FLuc: inactive

What do the screens show for `CCC(C(=O)O)n1nnc(-c2ccc(-c3ccc(OC)cc3)cc2)n1` (centres undefined)?
FLuc modulator: 9.53µM; NPC1 promoter act: inactive; Rab9 promoter act: inactive; ELG1 genotox: inconclusive; SMN2 splice up: inconclusive; KinaseGlo FLuc: inactive

How did Cn1c(N)c(C(=O)COC(=O)c2ccccc2C(F)(F)F)c(=O)n(C)c1=O do in these assays?
ELG1 genotox: inactive

How did O=C(O)COc1ccccc1/C=N/NC(=O)COc1ccc(-c2ccccc2)cc1 do in these assays?
FLuc modulator: 4.8µM; NPC1 promoter act: inactive; Rab9 promoter act: inactive; ELG1 genotox: inactive

How did CC1=NOC(=O)/C1=C\c1ccc(-c2ccccc2Br)o1 do in these assays?
FLuc modulator: 11µM; NPC1 promoter act: inactive; Rab9 promoter act: inactive; ELG1 genotox: inactive; SMN2 splice up: inactive; KinaseGlo FLuc: inactive

What do the screens show for `CCCCCCCN`?
SMN2 splice up: inactive

How did CC(=O)N1CCc2cc(S(=O)(=O)NCCC(=O)Nc3ccc4c(c3)OCCO4)ccc21 do in these assays?
FLuc modulator: 15µM; NPC1 promoter act: inactive; Rab9 promoter act: inactive; ELG1 genotox: inconclusive; SMN2 splice up: inconclusive; KinaseGlo FLuc: inactive

Results for COc1ccccc1NC(=O)c1sc2nc3c(cc2c1N)CCCCCC3 ?
FLuc modulator: inactive; SMN2 splice up: inactive

What do the screens show for `CCOC(=O)c1ccc(CN(Cc2ccc(F)cc2)S(=O)(=O)c2ccc(F)cc2)cc1`?
FLuc modulator: inactive

What do the screens show for `CCOC(=O)CNC(=O)c1sc(NC(=O)c2cccc(F)c2)nc1C`?
FLuc modulator: 21µM; NPC1 promoter act: inactive; Rab9 promoter act: inactive; ELG1 genotox: inconclusive; SMN2 splice up: inactive; KinaseGlo FLuc: inactive

Results for Cc1c(/C(O)=C2/C(=O)C(=O)N(CCN3CCOCC3)C2c2ccccn2)cnn1-c1ccccc1 (centres undefined) ?
FLuc modulator: 17µM; NPC1 promoter act: inactive; Rab9 promoter act: inactive; ELG1 genotox: inconclusive; SMN2 splice up: inactive; KinaseGlo FLuc: inactive

How did Cc1nc(N2CCN(C(=O)c3ccco3)CC2)c2c3c(sc2n1)CCCC3 do in these assays?
FLuc modulator: inactive; NPC1 promoter act: inactive; Rab9 promoter act: inactive; ELG1 genotox: inactive; SMN2 splice up: inactive; KinaseGlo FLuc: inactive

Screens as filed in PubChem BioAssay.
